BAZ2B inh: qHTS Assay for Inhibitors of BAZ2B; Bromodomain adjacent to zinc finger domain protein 2B (Homo sapiens), Q9UIF8; AlphaScreen BAZ2B-H3K14Ac peptide displacement; Potency, µM (highest dose often 114 µM), inactives show at the top dose activity change, negative = inhibition, actives largely listed as inhibitors; 4.4% of 360,000 active; AID 504333, 2011; also: % is scaled to controls: 0 for no effect and ±100 for the full control effect; nearly all actives have a fitted effect of over 60% in size
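Inhibition is scored as reduced AlphaScreen emission. The BAZ2B/b-H3(5-23)K14Ac complex (50 nM each) in PBS pH 7.4, 0.01% Tween-20 meets compound (up to 110 uM) for 30 min at RT before bead addition.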
G9a block: qHTS Assay for Inhibitors of Histone Lysine Methyltransferase G9a | G9a H3K9 monomethylation, AlphaScreen, 2 h | Potency, µM (titrated, usually from 102 µM), for inactives: top-dose activity, negative = inhibition, usual class: inhibitors | 8.8% of 350,000 active; also: % is scaled to controls: 0 for no effect and ±100 for the full control effect; nearly all actives have a fitted effect of over 75% in size
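AlphaScreen read-out: biotin-H3K9 peptide (500 nM) methylation by 20 nM enzyme with 20 uM SAM, 2 h at room temperature after 15 min compound preincubation; anti-monomethyl H3K9 antibody plus donor/acceptor beads, 10 min dark.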
HP1b chromo inh: HTS for Inhibitors of HP1-beta Chromodomain Interactions with Methylated Histone Tails; Chromobox protein homolog 1 (Homo sapiens), P83916; AlphaScreen HP1-beta / biotin-H3K9me3 peptide binding; Potency, µM (series often up to 114 µM), for the others: at the top dose activity change, negative = inhibition, hits mostly inhibitors; 0.56% of 390,000 active; AID 540317, 2011; also: nearly all actives have a fitted effect of over 70% in size
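Compound inhibition of the preformed complex between 50 nM HP1-beta and 50 nM biotinylated H3K9me3 peptide was read by AlphaScreen. Buffer was PBS pH 7.4 with 0.01% Tween-20. Incubations ran 30 min at room temperature, with 10 ug/mL donor/acceptor beads.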
Sfp PPTase inh: qHTS Assay for Inhibitors of Bacillus subtilis Sfp phosphopantetheinyl transferase (PPTase). 3.5% of 310,000 active. Potency, µM, for the others: largest response in the series, negative = inhibition, usual class: inhibitors. Biochemical Sfp PPTase activity, qHTS. AID 1490, 2009. 4'-phosphopantetheinyl transferase ffp (Bacillus subtilis), Q9F4F7;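 also: the enzyme is Sfp with the accession as filed and its product quenches rhodamine fluorescence; 0% = enzyme reaction without inhibitor and -100% = no enzyme wells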
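Fluorescence-quenching assay with 15 nM Sfp, 5 uM rhodamine-CoA and 12.5 uM BHQ-2-labelled ybbR peptide in pH 7.6 Hepes/MgCl2 buffer. Enzyme was pre-incubated with compound for 15 min at room temperature. Rate was taken from the 30-min fluorescence change (525/598 nm).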
JMJD2A Tudor: qHTS Assay for Inhibitors of JMJD2A-Tudor Domain; Lysine-specific demethylase 4A (Homo sapiens), O75164; AlphaScreen JMJD2A-Tudor / H3K4me3 peptide binding; Potency, µM (titrated, usually from 114 µM), for inactives: at the highest dose activity change, negative = inhibition, actives largely listed as inhibitors; 4.4% of 390,000 active; also: % is scaled to controls: 0 for no effect and ±100 for the full control effect; nearly all actives have a fitted effect of over 50% in size
PLK1 PBD block: qHTS for Inhibitors of PLK1-PDB (polo-like kinase 1 - polo-box domain): Primary Screen | Plk1 PBD binding of FITC phosphopeptide, fluorescence polarization | Potency, µM, without a hit: max response, negative = inhibition, usual class: inhibitors | 2.8% of 360,000 active | AID 720504, 2013; also: series mostly up to about 57 µM; % is scaled to controls: 0 for no effect and ±100 for the full control effect; nearly all actives have a fitted effect of over 65% in size
Target sequence (P53350 whole entry, looked up, the tested form may be a part): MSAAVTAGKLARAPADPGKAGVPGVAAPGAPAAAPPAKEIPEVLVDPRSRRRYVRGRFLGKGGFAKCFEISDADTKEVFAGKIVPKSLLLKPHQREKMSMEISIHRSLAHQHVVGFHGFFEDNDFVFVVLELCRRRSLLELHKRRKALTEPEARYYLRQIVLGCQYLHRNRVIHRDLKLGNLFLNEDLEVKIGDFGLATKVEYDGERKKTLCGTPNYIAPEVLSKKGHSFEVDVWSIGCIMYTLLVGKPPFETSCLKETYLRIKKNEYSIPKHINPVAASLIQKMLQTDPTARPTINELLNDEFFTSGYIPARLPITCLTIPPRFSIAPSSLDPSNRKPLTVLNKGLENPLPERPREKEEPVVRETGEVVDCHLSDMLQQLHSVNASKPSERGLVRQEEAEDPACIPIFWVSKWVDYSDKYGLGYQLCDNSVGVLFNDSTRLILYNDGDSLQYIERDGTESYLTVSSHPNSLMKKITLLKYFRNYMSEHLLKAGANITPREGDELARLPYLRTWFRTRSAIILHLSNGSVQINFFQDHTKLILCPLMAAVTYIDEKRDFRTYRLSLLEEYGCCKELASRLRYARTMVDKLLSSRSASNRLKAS
An asterisk follows results filed as active; ? = inconclusive; . = not tested or not shown; [ ] = dose if it differs, or a comment. Compounds with a hit are over-represented: about 12% of the library has one in this group of screens. Calls follow the shape of the dose curve; as a rule, active = well fitted curve in the direction sought with a large enough effect; inconclusive = small, poorly fitted or top-dose-only effect, or another doubt; inactive = no such curve, though single readings can be large; an effect the other way counts as inactive or inconclusive. Potency is read from the fitted curve at half-maximal effect.

SMILES | BAZ2B inh | G9a block | HP1b chromo inh | Sfp PPTase inh | JMJD2A Tudor | PLK1 PBD block
O=C(Nc1ccc(N2CCC(N3CCCCC3)CC2)c(C(=O)O)c1)c1ccc(Br)cc1 | 79µM* | -31%[59 µM] | 14% | . | ? | .
COc1ccc(C2=NN(C(=O)CCCC(=O)O)C(c3cn(-c4ccccc4)nc3-c3ccccc3)C2)cc1 (stereo not given) | 56µM* | ? | 32% | 8% | 56µM* | -29%
Cc1onc(-c2ccccc2)c1C(=O)Nc1ccc(S(=O)(=O)N2CCOCC2)cc1 | 5% | 50µM* | -2% | 37% | -9% | -19%
COc1cc2c(O)c3c(c(-c4ccc5c(c4)OCO5)c2cc1OC)C(=O)OC3 | -7% | . | 13% | -28% | -20% | -16%
Cc1sc2nc(SCC(=O)Nc3cccc(C(=O)O)c3)[nH]c(=O)c2c1C | -6% | 25µM* | -14% | . | -23% | ?
O=C(NCCCN1CCOCC1)c1cccc(S(=O)(=O)N2CCN(c3ccccc3)CC2)c1 | 4% | -40% | 8% | . | -19% | -6%
CN1C(=O)NC(c2ccccc2[N+](=O)[O-])C2=C1CCCC2=O (stereo not given) | -22% | 45µM* | 17% | -28% | -3% | -26%
O=C(NCc1n[nH]c(=S)n1Cc1ccccc1)c1ccc(Cl)cc1Cl | -14% | ? | 33% | 4% | -30% | 2%
COc1cc2ccccc2cc1C(=O)NC(=S)Nc1nnn(C)n1 | -3% | 30%[59 µM] | 29% | 21% | -25% | -10%
COc1cccc(/C=C2/Sc3ccc(C(=O)NCCN4CCCCCC4)cc3NC2=O)c1 | ? | 40µM* | 5% | 45µM* | ? | -3%
COc1cccc(N2CCN(c3ccc4nnc(CCC(=O)Nc5cccc(C(C)=O)c5)n4n3)CC2)c1 | -11% | 11%[59 µM] | 7% | 8% | 16µM* | 21µM*
CCc1ccc(NC(=O)N(Cc2c[nH]c3ccccc23)C2CCCCC2)cc1 | . | -36%[59 µM] | 36% | . | -5% | .
CC(=O)c1c(C)oc2c1cc(NS(=O)(=O)c1ccc(C(C)(C)C)cc1)c1ccccc12 | -29% | -9%[59 µM] | 15% | . | -31% | .
Cc1c(NC(=O)CSc2n[nH]c(=O)n2-c2ccccc2)c(=O)n(-c2ccccc2)n1C | -7% | -1% | ? | 18% | 22µM* | 27µM*
COc1ccc2[nH]cc(CCNC(=O)c3ccccc3Cl)c2c1 | -9% | 16% | -24% | 23% | -32% | -5%
CN1CCN(CCOCCOc2c(Cl)cc(Cl)cc2Cl)CC1 | . | . | 2% | . | -27% | 2%
CC(C)CC1NC(=O)c2cccnc2-n2c1nc1ccccc1c2=O (stereo not given) | . | . | . | . | . | -14%
Cc1csc(=O)n1CCC(=O)OCC(=O)NNC(=O)c1ccc(Cl)cc1 | -1% | 45µM* | 17% | . | -14% | ?
CN1CCc2c(sc3c2C(=O)NC(c2ccc(OC(=O)c4ccc(C(C)(C)C)cc4)cc2)N3)C1 (stereo not given) | -34% | 7.9µM* | 5% | . | -17% | .
O=C(CN(Cc1ccccc1)C(=O)CCC(=O)Nc1nccs1)NCC1CCCO1 (stereo not given) | -13% | -1% | 27% | 21% | -7% | -14%
Cc1ccc(CN2C(=O)C(O)(c3c[nH]c4ccccc34)c3cc(Cl)ccc32)cc1 (stereo not given) | -39% | -35%[59 µM] | 15% | . | ? | .
Cc1ccc(C(=O)O)cc1-n1c(C)ccc1-c1ccccc1 | ? | ? | -5% | . | -31% | .
CCCCCC(=O)Nc1cccc(C2=NOC3(C2)C[C@H](C(N)=O)N(C(=O)c2ccccc2)C3)c1 (stereo not given in full) | -18% | -11%[59 µM] | 38% | 14% | -32% | -5%
COc1ccc2c(c1)c(=O)oc1cc(OCC(=O)N3CCc4ccccc4C3)ccc12 | 40µM* | 3.2µM* | 1% | ? | 56µM* | -28%
Cc1ccc(NC(=S)N2CCN(C(=O)c3ccccc3)CC2)c(C)c1 | . | 17% | 14% | 2% | -33% | 27µM*
SMILES | BAZ2B inh | G9a block | HP1b chromo inh | Sfp PPTase inh | JMJD2A Tudor | PLK1 PBD block
CC1(N2CCOCC2)CC2(O)C(=[N+]1[O-])CCc1c2no[n+]1[O-] (stereo not given) | ? | ? | 4% | -5% | ? | 6µM*
COC(=O)c1sc2nc(-c3ccco3)ccc2c1N | -4% | ? | 43% | 8.9µM* | -6% | ?
Cc1c(C)n(CC(O)CNc2ccccc2)c2ccccc12 (stereo not given) | 25µM* | 13µM* | ? | -27% | 25µM* | 7%
Cc1cc(C)n(C(C)Sc2ccccc2)n1 (stereo not given) | -2% | -8%[2.33 µM] | 79% | . | -4% | -6%
Cc1ccsc1C1NC(=O)c2c(sc3c2CCCC3)N1 (stereo not given) | -7% | ? | -15% | 45µM* | ? | ?
C=C1CCN(C(C(=O)NCc2ccc(Cl)c(Cl)c2)C(C)C)S(=O)(=O)c2ccccc21 (stereo not given) | . | . | 33% | 5% | -3% | .
CCOc1cccc(CN2CCC(n3nccc3NC(=O)CCCc3ccccc3)CC2)c1 | 17% | . | 11% | 2% | ? | -15%
O=C(O)c1cccc(Cn2c(Cl)c(/C=N/NC(=O)c3cc4ccccc4cc3O)sc2=O)c1 | 25µM* | 10µM* | ? | ? | 79µM* | 27µM*
CC(=O)Nc1cccc(C(=O)/C=C/c2ccco2)c1 | -2% | 14µM* | 6% | 14µM* | -12% | -22%
